# Results: PubChem BioAssay
# Where “and” joins values, the source holds several entries; their conditions need not be identical. Equal values may be shown once. Values without a mark were called inactive. No rule for the calls is given here.
# Assays:
# [1] = test system: Aerobactin synthetase IucA (Klebsiella pneumoniae hvKP1); experiment: Biochemical IucA enzyme inhibition primary screen of the Spectrum library (AID 1346200); conditions: malachite green pyrophosphate, A620, at 8 µM, hits give low values;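 also: 100% = wells without compound and 0% = wells lacking enzyme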
# [2] = test system: Aerobactin synthetase IucA (Klebsiella pneumoniae, hypervirulent); experiment: IucA enzyme inhibition, biochemical, LOPAC library, absorbance readout (AID 1346212); conditions: IucA enzyme assay, absorbance (OD) readout; hits give low values;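 tested at 8 µM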;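 also: 100% = no compound wells and 0% = no enzyme wells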
SMILES,activity remaining [1] [%],remaining activity [2]
Cc1ccccc1N1C(=O)c2cc(S(N)(=O)=O)c(Cl)cc2NC1C (configuration not stated),95.7,122% and 125%
CN(C)CCCN1c2ccccc2Sc2ccc(C(F)(F)F)cc21,108,97%
COc1ccccc1OCC(O)CN1CCN(CC(=O)Nc2c(C)cccc2C)CC1 (configuration not stated),122,97.8%
NNc1nncc2ccccc12,102,101%
CC(=O)OC(C)C[N+](C)(C)C (configuration not stated),80.8,119%
OCCN1CCN(CCCN2c3ccccc3Sc3ccc(C(F)(F)F)cc32)CC1,125,93.9%
O=[N+]([O-])c1cccc2cn[nH]c12,102,114%
CCN(CC)CC(=O)Nc1c(C)cccc1C,101,109%
O=C1OC(=O)C2C3CCC(O3)C12 (configuration not stated),117,106%
CN(C)CCCN1c2ccccc2Sc2ccc(Cl)cc21,115,110%
O=C(CCc1ccc(O)cc1)c1c(O)cc(O)cc1O,105,79.2%
CCCCNc1cc(C(=O)O)cc(S(N)(=O)=O)c1Oc1ccccc1,115,109%
C[N+](C)(C)CCO,126,112%
NCCS(=O)(=O)O,123,97.8%
CN(C)CCC=C1c2ccccc2CCc2ccccc21,110,106%
CCN(CC)CCOCCOC(=O)C1(c2ccccc2)CCCC1,93.9,113%

SMILES,activity remaining [1] [%],remaining activity [2]
CN1CCN2c3ccccc3Cc3ccccc3C2C1 (configuration not stated),119,120%
N=c1nc(N2CCCCC2)cc(N)n1O,110,118%
C[C@](N)(Cc1ccc(O)c(O)c1)C(=O)O,121,113%
CN(C)CCCN1c2ccccc2Sc2ccccc21,109,95%
C[N+](C)(C)CCOC(N)=O,93.2,119%
CN1C[C@H](C(=O)N[C@]2(C)O[C@@]3(O)[C@@H]4CCCN4C(=O)[C@H](Cc4ccccc4)N3C2=O)C[C@@H]2c3cccc4[nH]cc(c34)C[C@H]21,118,105%
O=C(O)/C=C/c1ccc(O)c(O)c1,101,117%
Nc1c2c(nc3ccccc13)CCCC2,118,119%
Cn1c(=O)c2[nH]cnc2n(C)c1=O,120,111% and 102%
OCCN(CCO)c1nc(N2CCCCC2)c2nc(N(CCO)CCO)nc(N3CCCCC3)c2n1,89.5,92.9%
CCCn1c(=O)c2[nH]c(C3CCCC3)nc2n(CCC)c1=O,82.2,76.9%
O=c1n(CCCN2CCN(c3cccc(Cl)c3)CC2)nc2ccccn12,112,118%
CCOC(=O)C(C)(C)Oc1ccc(Cl)cc1,110,122%
Nc1nc(N)c2nc(-c3ccccc3)c(N)nc2n1,114,93.9%
O=C(O)c1cc(=O)c2ccccc2[nH]1,113,109%
